In PubChem BioAssay (NCATS):
Inconclusive results are not listed. The source made the active and inactive calls. Calls come from the whole dose curve; as a rule, active = well fitted activation curve with a large enough effect; inconclusive = small, poorly fitted or top-dose-only effect; inactive = flat fitted curve, though single readings scatter.

Test: Cellular Toxicity (caspase-3) Hek293 (AID 664);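 note: cells exposed to compound for 16 h at 37 °C before readout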
Conditions: HEK293 caspase-3 activation, DMSO = 0%, 100 µM tamoxifen = 100%; at 92.2 µM (top of the series)
Text: NIH Chemical Genomics Center [NCGC]
NIH Molecular Libraries Screening Centers Network [MLSCN]
National Institutes of Environmental Health Sciences [NIEHS]
National Toxicology Program [NTP]
We have developed a 1536-well cell-based assay for quantitative high throughput screening (qHTS) against a number of cell lines to determine in vitro caspase 3/7 of small molecules. This particular assay uses the Hek 293 cell line which is derived from human embryonic kidney cells.
NCGC Assay Protocol Summary:
The Caspase-Glo 3/7 assay (Promega) is a homogeneous method to measure caspase-3 and caspase-7 activities in cultured cells. The quantitation of caspase 3/7 activity is based on the cleavage of a peptide-aminoluciferin substrate. After caspase cleaves the substrate the free aminoluciferin is liberated and serves as the substrate of luciferase, which generates the light. The luminescent signal is proportional to amount of caspase 3/7 activity present.
Using the Caspase-Glo 3/7 assay, the amount of caspase 3/7 activity was measured in the Hek 293 cell line with complete culture medium following compound treatment for 16 hours. The assay was performed in opaque white 1536-well plates. In the screen, tamoxifen and doxorubicin were used as positive controls. Library compounds were measured for their ability to cause the activation of caspase 3/7 in the cell line, as reflected by an increase in luminescence signal, in a concentration-dependent manner. Data were normalized to the controls for basal activity (DMSO only) and 100% stimulation (100 uM tamoxifen). AC50 values were determined from concentration-response data modeled with the standard Hill equation.
qHTS protocol for caspase 3/7 assay in Hek 293 cells
[Step] [Parameter] [Value] [Description]
2. Time; 5 hr; 37 °C incubation
4. Controls; 23 nL; Tamoxifen 0.23 uM to 100 uM & Doxorubicin 7.0 pM to 100 uM
5. Time; 16 hr; 37 °C incubation
6. Reagent; 5 uL; Caspase-Glo 3/7 reagent
7. Time; 20 min; Room Temperature
8. Detection; Luminescence; Viewlux plate reader
Keywords: caspase 3/7, apoptosis, Hek 293 cell line, luminescence, NTPHTS, NTPHTS_NCGC, NIEHS, EPA, DSSTox, MLSMR, MLSCN, NIH Roadmap, qHTS, NCGC

| Structure (SMILES) | caspase-3 activation |
| --- | --- |
| Brc1cc(Br)c(Oc2cc(Br)c(Br)cc2Br)cc1Br | 0.345% (inactive) |
| NC(=O)Nc1nc2ccccc2[nH]1 | -0.34% (inactive) |
| CC(CCC(=O)O)(c1ccc(O)cc1)c1ccc(O)cc1 | 1.18% (inactive) |
| Oc1cc2c(cc1O)[C@H]1c3ccc(O)c(O)c3OC[C@@]1(O)C2 | 0.207% (inactive) |
| CC(=O)OCc1ccc2c(c1)OCO2 | -3.09% (inactive) |
| C[Si](C)(C)Cl | 1.84% (inactive) |
| Brc1cc(Oc2cc(Br)c(Br)c(Br)c2Br)c(Br)c(Br)c1Br | 0.395% (inactive) |
| CC/C=C/C/C=C/C/C=C/CCCCCCCC(=O)OCC | 7.96% (inactive) |
| O=C(O)/C=C/c1ccc(/C=C/C(=O)O)cc1 | -11.2% (inactive) |
| c1ccc2c(c1)ccc1ccccc12 | -0.803% (inactive) |
| C/C(Cl)=C/CCl | -0.884% (inactive) |
| c1ccc(CSCc2ccccc2)cc1 | 0.61% (inactive) |
| Nc1ccc(N)c(Cl)c1 | 4.53% (inactive) |
| CCc1ccc(C(c2ccc(CC)cc2)C(Cl)Cl)cc1 | 1.15% (inactive) |
| c1ccc(Nc2cccc3ccccc23)cc1 | 4.83% (inactive) |
| CCCCC(CC)COC(=O)COc1ccc(Cl)cc1Cl (stereo not given) | 1.58% (inactive) |
| O=CC(=O)c1ccccc1 | 3.78% (inactive) |
| OCC(CBr)(CBr)CBr | 0.713% (inactive) |
| CN(C)c1ccc(C(=N)c2ccc(N(C)C)cc2)cc1 | 7.49% (inactive) |
| CC(C)(C)C(=O)C1C(=O)c2ccccc2C1=O | -1.93% (inactive) |

| Structure (SMILES) | caspase-3 activation |
| --- | --- |
| S=C(NC1CCCCC1)NC1CCCCC1 | 3.5% (inactive) |
| Oc1ccc2c(c1)OCO2 | -2.85% (inactive) |
| CCOC(=O)C1OC1c1ccccc1 (stereo not given) | 0.955% (inactive) |
| CCC(Cl)CC(Cl)C(Cl)C(Cl)C(Cl)C(C)Cl (stereo not given) | 5.41% (inactive) |
| C/C=C/C=C/C=O | 29% (inactive) |
| c1ccc(COCc2ccccc2)cc1 | 2.76% (inactive) |
| O=C1c2ccccc2C(=O)C1(O)O | 0.893% (inactive) |
| CC(=O)OC1CC(C)OC(C)O1 (stereo not given) | 2.93% (inactive) |
| c1ccncc1 | -0.0676% (inactive) |
| O=C(OCc1ccccc1)c1ccccc1O | -1.91% (inactive) |
| Nc1cc(C(=O)O)c(O)c(S(=O)(=O)O)c1 | 0.407% (inactive) |
| c1cc2c3c(c1)ccc1cccc(c13)C2 | -1.87% (inactive) |
| O=C1OC(=O)c2ccccc21 | 1.71% (inactive) |
| CCCCOC(=O)COc1ccc(Cl)cc1Cl | -0.377% (inactive) |
| Cc1c(N)cccc1Cl | 0.378% (inactive) |
| CC(C)COC(=O)COc1cc(Cl)c(Cl)cc1Cl | 3.66% (inactive) |
| COc1ccc(C(=O)Nc2ccccc2)cc1[N+](=O)[O-] | -1.89% (inactive) |
| O=[N+]([O-])c1cccc(I)c1 | -1.61% (inactive) |
| C=C1CC[C@H](O)C/C1=C/C=C1\CCC[C@]2(C)[C@@H]([C@H](C)CCCC(C)C)CC[C@@H]12 | 173% (active) |
| O=C(OCC1CO1)C1CCCCC1C(=O)OCC1CO1 (stereo not given) | 4.8% (inactive) |
